From PubChem BioAssay (NCATS)
Records with an inconclusive call do not appear. Active and inactive are the calls of the source. Calls follow the shape of the dose curve; as a rule, active = well fitted curve in the direction sought with a large enough effect; inconclusive = small, poorly fitted or top-dose-only effect, or another doubt; inactive = no such curve, though single readings can be large; an effect the other way counts as inactive or inconclusive.

Tests used:
[1] = BET inhibitor-based combinations targeting novel dependencies in MECOM-rearranged (r) AML: SET-2 cell line (AID 2202231); details: SET-2 AML cells viability, CellTiter-Glo luminescence, 48 h; viability: hits give low values, concentration not given here; also: nearly all actives have a fitted effect of over 35% in size; also: potency is read from the fitted curve at half-maximal effect;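 as to viability: plate controls were DMSO treated cells for no effect and wells without cells for full effect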
Method in brief: (§1)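 Each compound was tested at eleven concentrations on cells seeded at 500/well. After two days' incubation, ATP-based luminescence reported viability; responses relative to DMSO and blank wells yielded AUC and cell-line-centred Z-AUC.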

[2] = BET inhibitor-based combinations targeting novel dependencies in MECOM-rearranged (r) AML: OCI-AML3 cell line (AID 2202232); details: CellTiter-Glo luminescence, 48 h; Potency: OCI-AML3 viability; series mostly up to 46 µM; also: nearly all actives have a fitted effect of over 35% in size; also: potency is read from the fitted curve at half-maximal effect
Method in brief: as §1

[3] = BET inhibitor-based combinations targeting novel dependencies in MECOM-rearranged (r) AML: MV-4-11 cell line (AID 2202233); details: MV-4-11 AML viability, CellTiter-Glo luminescence, 48 h; series mostly up to 46 µM; also: nearly all actives have a fitted effect of over 45% in size; also: potency is read from the fitted curve at half-maximal effect
Method in brief: (§2)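 First, 500 cells per well were seeded; next, drugs were pinned as 11-point doses; then plates sat 48 hr in the incubator; finally CellTiter-Glo was added and luminescence read, with AUC and Z-AUC computed.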

[4] = BET inhibitor-based combinations targeting novel dependencies in MECOM-rearranged (r) AML: HNT-34 cell line (AID 2202234); details: HNT-34 AML viability, CellTiter-Glo luminescence, 48 h; series mostly up to 46 µM; also: nearly all actives have a fitted effect of over 35% in size; also: potency is read from the fitted curve at half-maximal effect
Method in brief: as §2

[5] = BET inhibitor-based combinations targeting novel dependencies in MECOM-rearranged (r) AML: UCSD-AML1 cell line (AID 2202235); details: UCSD-AML1 AML cells viability, CellTiter-Glo, 48 h; series mostly up to 46 µM; also: nearly all actives have a fitted effect of over 40% in size; also: potency is read from the fitted curve at half-maximal effect
Method in brief: as §2

[6] = BET inhibitor-based combinations targeting novel dependencies in MECOM-rearranged (r) AML: AML-191 cell line (AID 2202236; also: nearly all actives have a fitted effect of over 35% in size; also: potency is read from the fitted curve at half-maximal effect); details: AML-191 viability, CellTiter-Glo luminescence, 48 h; series mostly up to 46 µM
Method in brief: as §1

[7] = BET inhibitor-based combinations targeting novel dependencies in MECOM-rearranged (r) AML: AML-194 cell line (AID 2202237; also: nearly all actives have a fitted effect of over 40% in size; also: potency is read from the fitted curve at half-maximal effect); details: AML-194 (MECOM-r AML) viability, CellTiter-Glo, 48 h; series mostly up to 46 µM
Method in brief: as §1

[8] = target: Aldehyde dehydrogenase, mitochondrial (Homo sapiens) (UniProt P05091); assay: qHTS for Inhibitors of the Aldehyde Dehydrogenase Family (ALDH2) Primary screen (AID 2061308); details: ALDH2 enzyme inhibition qHTS, 1536-well; series mostly up to 56 µM;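 also: plate controls were vehicle for no effect and reference inhibitor for full effect; nearly all actives have a fitted effect of over 55% in size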
[9] = target: Retinaldehyde dehydrogenase 3 (Homo sapiens) (UniProt P47895); assay: qHTS for Inhibitors of the Aldehyde Dehydrogenase Family (ALDH1A3) Primary screen (AID 2061315); details: ALDH inhibition qHTS; series mostly up to 56 µM;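 also: plate controls were DMSO vehicle for no effect and reference inhibitor for full effect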

CC1(C)CC[C@]2(NC(=O)C(C)(F)F)CC[C@]3(C)[C@H](C(=O)C=C4[C@@]5(C)C=C(C#N)C(=O)C(C)(C)[C@@H]5CC[C@]43C)[C@@H]2C1
active: Potency [1] 1660 nM | Potency [2] 1480 nM | Potency [3] 1180 nM | Potency [4] 1660 nM | Potency [5] 1320 nM | Potency [6] 1860 nM

CC(C)(O)/C=C\C(=O)[C@](C)(O)[C@H]1[C@H](O)C[C@]2(C)[C@@H]3CC=C4[C@@H](C=C(O)C(=O)C4(C)C)[C@]3(C)C(=O)C[C@@]12C
active: Potency [1] 1660 nM | Potency [2] 417 nM | Potency [3] 148 nM | Potency [5] 148 nM | Potency [7] 417 nM

C[C@@H](C1CC[C@@]2(O)C3=CC(=O)[C@@H]4C[C@@H](O)[C@@H](O)C[C@]4(C)[C@H]3CC[C@]12C)[C@H](O)CCC(C)(C)O (stereo partly drawn)
inactive: viability [1] 104% | Potency [2] | Potency [3] | Potency [4] | Potency [6] | Potency [7]

N[C@@H]1C[C@H]1c1ccccc1
inactive: viability [1] 95.9%

COc1ccsc1CNCC[C@@]1(c2ccccn2)CCOC2(CCCC2)C1
inactive: Potency [8] | Potency [9]

CCOP(=O)(OCC)C(C)NC(=O)N(CCCl)N=O (stereo not drawn)
inactive: viability [1] 106% | Potency [2] | Potency [4] | Potency [5] | Potency [6] | Potency [7]

CCc1nn2c(=O)c(C)c(N3CCNCC3)nc2s1
inactive: Potency [8] | Potency [9]

C[C@]12CC[C@H](O)CC1=CC[C@@H]1[C@@H]2CC[C@]2(C)C(=O)CC[C@@H]12
inactive: Potency [8] | Potency [9] | viability [1] 109% | Potency [4] | Potency [5] | Potency [7]

CC(C)C[C@H](CN)CC(=O)O
inactive: viability [1] 113% | Potency [2] | Potency [3] | Potency [4] | Potency [5] | Potency [6] | Potency [7]

COc1cc2c(cc1F)C(c1ccccc1Cl)=Nc1c(n[nH]c1C)N2
active: Potency [1] 13200 nM | Potency [2] 3720 nM | Potency [3] 1860 nM | Potency [7] 2350 nM

C[C@H]1CCC/C=C/C2C[C@H](O)C[C@H]2[C@H](O)/C=C/C(=O)O1 (stereo partly drawn)
active: Potency [1] 332 nM | Potency [2] 417 nM | Potency [3] 263 nM | Potency [4] 296 nM | Potency [5] 209 nM | Potency [7] 372 nM
inactive: Potency [8] | Potency [9]

CCCCCCC(C)(C)c1cc(O)c2c(c1)OC(C)(C)C1CC=C(CO)C[C@H]21 (stereo partly drawn)
active: Potency [1] 23500 nM | Potency [2] 26300 nM | Potency [4] 14800 nM | Potency [6] 18600 nM | Potency [7] 23500 nM

O=c1cccc2n1CC1CNC[C@H]2C1
inactive: viability [1] 119% | Potency [2] | Potency [5] | Potency [6] | Potency [7]

C=C[C@H]1CN2CCC1C[C@@H]2[C@@H](O)c1ccnc2ccccc12 (stereo partly drawn)
inactive: viability [1] 98.5% | Potency [2] | Potency [4] | Potency [5] | Potency [6]

CC[C@H]1C2CC3[C@@H]4N(C)c5ccccc5[C@]45C[C@@H]([C@H]2[C@H]5O)N3[C@H]1O
inactive: Potency [8] | Potency [9]

C[C@@H]1O[C@@H](O[C@@H]2C=C3CC[C@@H]4[C@H](CC[C@]5(C)[C@@H](c6ccc(=O)oc6)CC[C@]45O)[C@@]3(C)CC2)[C@H](O)[C@H](O)[C@H]1O
active: Potency [2] 14.8 nM | Potency [3] 29.5 nM | Potency [4] 14.8 nM | Potency [5] 18.6 nM | Potency [6] 18.6 nM | Potency [7] 14.8 nM

COC(=O)[C@]12CCC(C)(C)C[C@H]1[C@H]1C(=O)C=C3[C@@]4(C)C=C(C#N)C(=O)C(C)(C)[C@@H]4CC[C@@]3(C)[C@]1(C)CC2
active: Potency [2] 2630 nM | Potency [3] 417 nM | Potency [5] 1480 nM | Potency [6] 1860 nM

CN1C(=O)[C@@H](NC(=O)[C@H](CCC(F)(F)F)[C@H](CCC(F)(F)F)C(N)=O)N=C(c2ccccc2)c2ccccc21
inactive: viability [1] 114% | Potency [3] | Potency [5] | Potency [6]

C/C=C(\C)C(=O)N[C@@H](c1ccccc1)[C@@H](O)C(=O)O[C@H]1C[C@@]2(O)[C@@H](OC(=O)c3ccccc3)[C@@H]3[C@]4(OC(C)=O)CO[C@@H]4C[C@H](O)[C@@]3(C)C(=O)[C@H](OC(C)=O)C(=C1C)C2(C)C
active: Potency [5] 16.6 nM | Potency [6] 46.8 nM

C[C@H]1[C@H](O)[C@@H](C)/C=C/C=C/CC/C=C/C=C/C=C/C=C/[C@H](O[C@@H]2O[C@H](C)[C@@H](O)[C@H](N)[C@@H]2O)C[C@@H]2O[C@](O)(C[C@@H](O)[C@H](O)CC[C@@H](O)C[C@@H](O)C[C@@H](O)CC(=O)O[C@H]1C)C[C@H](O)[C@H]2C(=O)O
inactive: Potency [3] | Potency [4]
